Screens as filed in PubChem BioAssay.
PABP polyA inh = blocks human PABP binding to poly(A) RNA; P11940; fluorescence polarization; calls only at 35 µM; actives 1% (n = 290,000); AID 2014;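 note: calls also rest on retests at 20 µM and on dose response follow-up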
eIF4H FP inh = inhibitors of RNA binding by human eIF4H; Q15056; eIF4H fluorescence polarization binding assay; inhibition, % at 35 µM; actives 0.94% (n = 290,000); AID 2012;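 note: calls also rest on retests at 20 µM and on dose response follow-up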
EBV gp42 block = EBV gp42 inhibition; Q1HVG2; Fluorescence polarization binding assay, mP read-out; inhibition, % (tested at 21.74 µM); actives 0.42% (n = 220,000); in the data active = inhibition above about 50%
Target sequence (Q1HVG2 whole entry, looked up): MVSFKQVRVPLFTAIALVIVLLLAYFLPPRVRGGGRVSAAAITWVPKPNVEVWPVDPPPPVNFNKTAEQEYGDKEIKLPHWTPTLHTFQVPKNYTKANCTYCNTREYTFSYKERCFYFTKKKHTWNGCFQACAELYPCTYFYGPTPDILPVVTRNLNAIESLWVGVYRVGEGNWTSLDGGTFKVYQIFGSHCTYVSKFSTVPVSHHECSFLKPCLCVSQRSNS
eIF4E-4G inh = blocks eIF4E binding to eIF4G | P63073+Q04637 | TR-FRET eIF4E-eIF4GI(517-606) binding, 2 h | inhibition, % at 21.7 µM | actives 0.37% (n = 220,000);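 active = inhibition above about 30%, limit read from the data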;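 note: 0% = full FRET control wells and 100% = background wells lacking eIF4GI fragment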
MLLE-PAM2 inh = blocks PAM2 peptide binding to the PABP1 MLLE domain. P11940. GST-MLLE / FITC-PAM2 fluorescence polarization. inhibition, % at 20 µM. actives 0.36% (n = 360,000); in the data active = inhibition above about 35%, passing the limit was not always enough;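 note: plate controls were DMSO wells with GST-MLLE for no effect and wells lacking GST-MLLE protein for full effect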
The depositor's hits bear a star; i = inactive; ? = inconclusive; · = no result shown; + = active, no number; [ ] = remark or other dose. The list is not random: actives were taken first. Their share in the collection is about 1.7%. Unless noted, the rule behind the calls is not given here.

SMILES | PABP polyA inh | eIF4H FP inh | EBV gp42 block | eIF4E-4G inh | MLLE-PAM2 inh
C/C(=C\c1ccccc1)C(=O)Nc1ccc(S(=O)(=O)Nc2ncccn2)cc1 | i | -5 | 7 | -3 | -6
O=C(O)c1cc(S(=O)(=O)O)cc(Nc2c3ccccc3nc3ccccc23)c1O | + | 98* | · | · | 7
Cc1cccn2c(=O)c3cc(S(=O)(=O)c4ccc(F)cc4)c(=N)n(Cc4ccco4)c3nc12 | + | 83* | 12 | 17 | -9
CCc1ccc(NC(=O)C(=O)N/N=C(\C)CC(=O)Nc2ccccn2)cc1 | + | 98 | -13 | 5 | 16
CCN1/C(=C2\SC(=S)N(Cc3ccccc3)C2=O)Sc2ccccc21 | i | 5 | 53* | 3 | -4
COC(=O)C1=C(O)/C(=C\c2sccc2C)N=C1C | + | 65* | -8 | 1 | 1
Cn1cccc1CC(=O)NNC(=S)Nc1ccc(F)cc1 | i | 0 | -9 | 5 | 5
O=C(O)c1cccc(-n2cccc2/C=N/O)c1 | + | 92* | 1 | 17 | 13
CC(C)(C)c1ccc(CC(=O)N2CCC2(C)C(=O)NS(=O)(=O)c2ccc(F)cc2F)cc1 (configuration not stated) | · | · | · | · | 11
CC(=O)Nc1cccc(NC(=O)Nc2ccc(C)c(Cl)c2)c1 | i | -8 | 1 | 2 | -11
COc1ccc2cc(C[C@@H]3CC[C@@H](CO)O3)ccc2c1 | · | · | · | · | 5
CC(=O)NS(=O)(=O)c1cccnc1Nc1ccc(Cl)cc1 | i | 5 | -17 | 7 | -3
COc1ccc(C2NC3=C(CCC3)C3(C#N)C4(N=C(N)C23C#N)OCCO4)cc1 (configuration not stated) | + | 72* | -10 | 0 | -19
O=C(N/N=C\C=C\c1ccco1)c1cncc(Br)c1 | + | 66* | -4 | -2 | -7
Cc1ccc(-n2c(N)c(C(N)=O)sc2=S)cc1 | i | 7 | -21 | 34*[fluorescence artefact?] | 32
CCOC(=O)[C@H]1[C@H]2COc3ccc(Br)cc3[C@H]2N2C(=O)CN(Cc3ccc(C)cc3)C(=O)[C@@]12C | · | · | · | · | 47*
O=P(OCC1CC1)(c1ccccc1)c1ccccc1 | + | -2 | 6 | 16 | 3
Cc1cc2cc(CNC(=O)Cc3ccc([N+](=O)[O-])cc3)ccc2n1C | i | 47 | -15 | 0 | 40*
COc1ccc(C2CC(=O)Oc3c(C(CCN4CCCCC4)c4ccc(N(C)C)cc4)c(OC)cc(OC)c32)cc1 (configuration not stated) | i | 6 | -10 | -2 | -1
CCN1CCN(CC(=O)N2N=C(c3cccs3)CC2c2ccc(OC)c(OC)c2)C(=O)C1=O (configuration not stated) | i | -3 | 64* | 0 | 5
Cc1ccc(C(=O)Oc2coc(CSc3nnc(NC(=O)c4cccs4)s3)cc2=O)cc1 | + | 90* | 7 | 8 | 6
COc1ccccc1CNC(=O)C1CC(c2ccccc2[N+](=O)[O-])=NO1 (configuration not stated) | + | 54 | -11 | -3 | 14
CC(=O)N/N=C/c1cc(C(C)(C)C)cc(/C=N/NC(C)=O)c1O | ? | ? | 67* | -2 | 83
O=C(/C=C/c1ccncc1)c1cc(Cl)ccc1O | i | -9 | 5 | 4 | -61
COc1cccc(CN2C(=O)c3ccccc3S2(=O)=O)c1 | i | 1 | · | · | 5
SMILES | PABP polyA inh | eIF4H FP inh | EBV gp42 block | eIF4E-4G inh | MLLE-PAM2 inh
CC1CCN(C(=O)CSc2nnc(-c3ccc(S(=O)(=O)N4CCOCC4)cc3)n2C)CC1 | + | 53* | -22 | -1 | -7
CCCn1c(=O)c2sccc2n2c(CCCC(=O)NCc3ccco3)nnc12 | + | 78* | · | · | -1
COc1cccc(C(=O)Nc2ccccc2C(=O)NCC2CCCO2)c1 (configuration not stated) | i | -9 | · | · | -6
COCCN=C1Sc2nc3cc4c(cc3cc2CN1CC1CCCO1)OCO4 (configuration not stated) | i | 4 | -3 | 1 | -130
CN(C)/C=N/c1nc2nccc(-c3ccccn3)n2n1 | i | -4 | -11 | 6 | -4
Cc1cc(N)ccc1N1CCCC1 | ? | ? | -15 | 45*[fluorescence artefact?] | 7
CCNC(=O)COC(=O)c1cc(-c2ccc(OC)cc2)nc2ccccc12 | i | -5 | -9 | 3 | -12
CCN(CC)S(=O)(=O)c1ccc(OC)c(NC(=O)c2cc(=O)[nH]c3ccccc23)c1 | i | 2 | -4 | -1 | -26
CCC(=O)N1CCN(c2ccc(NC(=S)NC(=O)COc3ccccc3)cc2)CC1 | i | -3 | -2 | -3 | 24
O=C1Nc2ccccc2S/C1=C/c1cccs1 | i | 8 | -19 | 74* | 1
Nn1c(SCC(=O)Nc2ccc3c(c2)OCO3)nnc1-c1ccccc1 | i | 3 | -14 | 4 | -13
O=C1/C(=C/c2cccnc2)SC(=S)N1c1ccc(O)cc1 | i | -9 | -7 | 1 | 28
CCNC(=S)N/N=C/c1cn(Cc2ccc(F)cc2)c2ccccc12 | + | 82* | 13 | 2 | 8
Cc1cc2cc(CNC(=O)c3cccc([N+](=O)[O-])c3)ccc2n1C | i | 46 | -16 | 5 | -14
COc1ccccc1C1CC(c2cccs2)=Nc2ccccc2S1 (configuration not stated) | i | 3 | -13 | 4 | 46*
Cc1ccc(S(=O)(=O)/C(C#N)=C/c2c(N3CCN(C)CC3)nc3c(C)cccn3c2=O)cc1 | i | 52* | 26 | 7 | -7
Brc1ccc(-c2csc(/N=C/N3CCCC3)n2)cc1 | + | + | 18 | 0 | 11
CCCSc1nc(C)cc(C)c1S(C)(=O)=O | + | 4.7* | 0 | 2 | -4
C=C(C)CN(CC)c1nc(N)c2c(N)nc3c(c2c1C#N)CC(=O)N3C12CC3CC(CC(C3)C1)C2 | + | 76* | -5 | -16 | -14
CN(C)NC(=O)C12CCC(C)(C(=O)O1)C2(C)C (configuration not stated) | i | 1 | 7 | 2 | -11
Cc1ccccc1NC(=O)NNC(=O)CCc1ccccc1 | i | -9 | · | · | -5
NS(=O)(=O)c1ccc(NC(=O)COC(=O)c2ccc3c(c2)OCCO3)cc1 | + | + | -3 | 1 | 21
COC(=O)c1cccc(NC(=O)CSc2nc(O)c(-c3ccccc3)c(=O)[nH]2)c1 | + | ? | 6 | 2 | 29
O=C(NNC(=O)c1cc2cc(Br)ccc2oc1=O)c1ccc(O)cc1O | + | 85* | 30 | -6 | 0
COc1ccc(OC)c(N2C(=O)[C@@H]3C(c4ccccc4Cl)=NO[C@@H]3C2=O)c1 | + | 81* | 0 | 17 | -8
SMILES | PABP polyA inh | eIF4H FP inh | EBV gp42 block | eIF4E-4G inh | MLLE-PAM2 inh
CC(=O)Nc1nnc(SCc2cc(=O)c(OC(=O)c3ccccc3)co2)s1 | i | -1 | -5 | 0 | 14
CC(OC(=O)c1ccc2c(=O)n3c(nc2c1)CCC3)C(N)=O (configuration not stated) | + | 4.5* | -15 | 10 | -13
COc1cc(OC)cc(C(=O)Nc2nnc(NC(=S)Nc3ccccc3)s2)c1 | i | -6 | 3 | -34 | 34
O=C1[C@@H]2Cc3c([nH]c4ccccc34)CN2C(=O)CN1CCCCCO | i | -1 | · | · | 9
O=C(O)c1cc(-c2ccco2)nc2cc3ccccc3cc12 | + | 100* | -8 | 0 | -3
O=S(=O)(Nc1cccc(-n2cnnn2)c1)c1ccccc1F | i | -10 | · | · | 7
COc1cccc(CN2C(=O)c3cccc(N)c3C2=O)c1 | + | 88* | 59* | 13 | 12
